# Reference: paper PMC7862700, “An all-to-all approach to the identification of sequence-specific readers for epigenetic DNA modifications on cytosine”
# Tests used:
# Experiment in all cases: DAPPL (digital affinity profiling via proximity ligation, sequencing); 10 mM Tris-HCl pH 7.5, 50 mM NaCl, 1 mM DTT, 4% glycerol, room temperature, 30 min; GST-TFs on glutathione beads, 16-mer random dsDNA library, 0.1% formaldehyde crosslink after washing; high values mean tight binding
# FLI1 = biological target: T1, FLI1 (Homo sapiens, UniProt Q01543 1-452); conditions: protein: recombinant; tags: N-terminal GST; dsDNA, one strand shown
# T1 sequence: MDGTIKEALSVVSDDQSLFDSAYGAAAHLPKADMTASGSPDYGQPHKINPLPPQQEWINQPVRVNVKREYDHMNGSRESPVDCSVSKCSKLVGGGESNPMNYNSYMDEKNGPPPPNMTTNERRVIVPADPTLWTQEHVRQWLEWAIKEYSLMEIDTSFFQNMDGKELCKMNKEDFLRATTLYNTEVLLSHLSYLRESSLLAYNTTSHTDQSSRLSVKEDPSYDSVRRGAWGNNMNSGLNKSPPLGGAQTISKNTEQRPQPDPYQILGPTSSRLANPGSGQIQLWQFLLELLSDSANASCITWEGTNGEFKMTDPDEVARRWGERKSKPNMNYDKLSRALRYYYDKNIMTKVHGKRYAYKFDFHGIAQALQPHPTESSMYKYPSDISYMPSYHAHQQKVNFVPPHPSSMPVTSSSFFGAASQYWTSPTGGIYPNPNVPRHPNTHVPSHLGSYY
# In short: (§1)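 Human transcription factors carrying a GST fusion were produced in yeast, bound to glutathione beads, tagged with DNA barcodes and pooled together with a tag-only sample. Each pool was held with 200 nmole of a random double-stranded 16-mer DNA library in Tris/NaCl/DTT/glycerol buffer for 30 min at room temperature, then washed, crosslinked in 0.1% formaldehyde, proximity-ligated with BsaI/T4 ligase (1 h, 37 °C), PCR-amplified and sequenced on an Illumina NextSeq500. Binding signal is the read frequency of each hexamer for a given factor divided by its frequency in the tag-only sample.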
# ELK1 = biological target: T2, ELK1 (Homo sapiens, UniProt P19419 1-428); conditions: protein: recombinant; tags: N-terminal GST; dsDNA, one strand shown
# T2 sequence: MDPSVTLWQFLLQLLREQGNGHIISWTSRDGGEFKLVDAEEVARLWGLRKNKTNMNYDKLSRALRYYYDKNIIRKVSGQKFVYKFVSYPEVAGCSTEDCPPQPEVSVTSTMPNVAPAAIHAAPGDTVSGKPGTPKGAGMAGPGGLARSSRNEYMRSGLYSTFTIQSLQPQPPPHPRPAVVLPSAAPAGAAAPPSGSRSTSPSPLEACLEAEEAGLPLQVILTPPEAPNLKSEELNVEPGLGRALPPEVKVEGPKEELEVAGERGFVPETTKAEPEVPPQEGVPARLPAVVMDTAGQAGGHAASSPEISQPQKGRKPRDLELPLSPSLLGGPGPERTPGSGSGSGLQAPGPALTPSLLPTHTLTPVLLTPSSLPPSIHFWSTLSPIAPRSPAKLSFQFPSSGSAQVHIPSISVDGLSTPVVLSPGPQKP
# In short: as §1
# GABPA = biological target: T3, GABPA (Homo sapiens, UniProt Q06546 1-454); conditions: protein: recombinant; tags: N-terminal GST; dsDNA, one strand shown
# T3 sequence: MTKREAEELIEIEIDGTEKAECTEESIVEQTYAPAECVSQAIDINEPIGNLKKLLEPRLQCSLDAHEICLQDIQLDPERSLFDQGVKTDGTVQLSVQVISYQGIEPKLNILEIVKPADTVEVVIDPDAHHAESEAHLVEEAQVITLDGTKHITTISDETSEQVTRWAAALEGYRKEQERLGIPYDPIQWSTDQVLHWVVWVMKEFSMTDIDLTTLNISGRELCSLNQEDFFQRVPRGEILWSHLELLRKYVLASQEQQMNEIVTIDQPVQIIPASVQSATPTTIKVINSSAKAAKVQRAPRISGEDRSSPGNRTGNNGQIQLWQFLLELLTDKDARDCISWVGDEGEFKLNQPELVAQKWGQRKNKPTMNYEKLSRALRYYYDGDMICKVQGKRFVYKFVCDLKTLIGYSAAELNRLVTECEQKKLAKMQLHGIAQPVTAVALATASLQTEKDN
# In short: as §1
# ERG = biological target: T4, ERG (Homo sapiens, UniProt P11308 1-479); conditions: protein: recombinant; tags: N-terminal GST; dsDNA, one strand shown
# T4 sequence: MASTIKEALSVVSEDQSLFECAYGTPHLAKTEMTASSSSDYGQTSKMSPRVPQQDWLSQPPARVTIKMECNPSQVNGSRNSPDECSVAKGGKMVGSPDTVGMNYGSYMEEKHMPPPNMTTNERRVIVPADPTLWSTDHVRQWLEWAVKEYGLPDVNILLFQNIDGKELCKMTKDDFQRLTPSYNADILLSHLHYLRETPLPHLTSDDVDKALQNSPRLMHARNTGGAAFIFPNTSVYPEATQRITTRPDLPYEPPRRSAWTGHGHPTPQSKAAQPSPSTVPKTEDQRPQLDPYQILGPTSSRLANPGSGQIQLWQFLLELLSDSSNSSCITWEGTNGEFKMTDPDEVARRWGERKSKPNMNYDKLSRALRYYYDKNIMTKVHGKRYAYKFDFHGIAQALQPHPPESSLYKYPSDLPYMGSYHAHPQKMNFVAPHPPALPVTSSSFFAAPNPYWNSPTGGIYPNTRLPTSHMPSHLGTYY
# In short: as §1
# ELF1 = ELF1 (Homo sapiens, UniProt P32519 1-619); conditions: protein: recombinant; tags: N-terminal GST; dsDNA, one strand shown
# Sequence of ELF1 (P32519 whole entry): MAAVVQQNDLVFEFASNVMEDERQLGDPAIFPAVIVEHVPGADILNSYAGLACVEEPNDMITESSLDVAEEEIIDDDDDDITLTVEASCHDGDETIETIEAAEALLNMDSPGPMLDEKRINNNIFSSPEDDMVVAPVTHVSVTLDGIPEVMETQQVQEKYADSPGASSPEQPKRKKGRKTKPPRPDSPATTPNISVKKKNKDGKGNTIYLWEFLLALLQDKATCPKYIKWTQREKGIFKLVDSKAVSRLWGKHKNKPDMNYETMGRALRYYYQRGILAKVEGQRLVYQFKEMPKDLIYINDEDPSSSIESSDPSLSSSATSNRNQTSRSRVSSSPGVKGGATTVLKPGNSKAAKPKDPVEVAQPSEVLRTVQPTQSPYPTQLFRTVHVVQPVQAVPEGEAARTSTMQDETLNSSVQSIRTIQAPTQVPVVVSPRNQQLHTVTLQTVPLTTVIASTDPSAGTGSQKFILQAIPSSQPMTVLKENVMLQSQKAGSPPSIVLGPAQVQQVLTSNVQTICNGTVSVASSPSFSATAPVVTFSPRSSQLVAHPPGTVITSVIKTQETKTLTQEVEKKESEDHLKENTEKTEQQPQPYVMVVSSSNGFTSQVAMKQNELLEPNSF
# In short: as §1
# EHF = biological target: T5, EHF (Homo sapiens, UniProt Q9NZC4 1-300); conditions: protein: recombinant; tags: N-terminal GST; dsDNA, one strand shown
# T5 sequence: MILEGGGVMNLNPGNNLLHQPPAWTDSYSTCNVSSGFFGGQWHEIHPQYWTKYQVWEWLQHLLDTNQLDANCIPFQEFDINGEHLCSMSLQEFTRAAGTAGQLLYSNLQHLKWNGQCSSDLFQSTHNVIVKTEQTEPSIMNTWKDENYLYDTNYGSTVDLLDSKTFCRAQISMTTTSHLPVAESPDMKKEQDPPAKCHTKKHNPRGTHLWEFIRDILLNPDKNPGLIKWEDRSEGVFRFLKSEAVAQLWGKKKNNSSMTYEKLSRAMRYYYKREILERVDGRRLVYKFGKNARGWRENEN
# In short: as §1
# SPI1 = SPI1 (Homo sapiens, UniProt P17947 1-270); conditions: protein: recombinant; tags: N-terminal GST; dsDNA, one strand shown
# In short: as §1
# SPIB = SPIB (Homo sapiens, UniProt Q01892 1-262); conditions: protein: recombinant; tags: N-terminal GST; dsDNA, one strand shown
# Sequence of SPIB (Q01892 whole entry): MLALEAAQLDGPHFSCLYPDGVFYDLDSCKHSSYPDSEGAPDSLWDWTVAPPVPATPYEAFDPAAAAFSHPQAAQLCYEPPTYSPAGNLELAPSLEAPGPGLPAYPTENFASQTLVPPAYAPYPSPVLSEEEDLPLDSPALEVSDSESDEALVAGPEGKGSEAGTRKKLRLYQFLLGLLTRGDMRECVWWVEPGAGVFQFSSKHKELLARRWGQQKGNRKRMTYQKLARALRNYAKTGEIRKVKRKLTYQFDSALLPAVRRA
# In short: as §1
# ELK3 = biological target: T6, ELK3 (Homo sapiens, UniProt P41970 1-407); conditions: protein: recombinant; tags: N-terminal GST; dsDNA, one strand shown
# T6 sequence: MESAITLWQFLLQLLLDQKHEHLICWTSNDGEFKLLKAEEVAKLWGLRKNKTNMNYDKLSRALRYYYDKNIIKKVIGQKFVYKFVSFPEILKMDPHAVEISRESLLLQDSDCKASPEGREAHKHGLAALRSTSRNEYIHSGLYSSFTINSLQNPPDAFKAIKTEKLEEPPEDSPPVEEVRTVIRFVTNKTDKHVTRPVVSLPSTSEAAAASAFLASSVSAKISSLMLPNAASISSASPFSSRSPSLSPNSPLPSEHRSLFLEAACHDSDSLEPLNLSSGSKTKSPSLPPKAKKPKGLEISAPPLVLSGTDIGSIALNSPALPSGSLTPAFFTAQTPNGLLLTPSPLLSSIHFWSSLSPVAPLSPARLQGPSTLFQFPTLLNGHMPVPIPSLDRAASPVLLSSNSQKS
# In short: as §1
# FEV = biological target: T7, FEV (Homo sapiens, UniProt Q99581 1-238); conditions: protein: recombinant; tags: N-terminal GST; dsDNA, one strand shown
# T7 sequence: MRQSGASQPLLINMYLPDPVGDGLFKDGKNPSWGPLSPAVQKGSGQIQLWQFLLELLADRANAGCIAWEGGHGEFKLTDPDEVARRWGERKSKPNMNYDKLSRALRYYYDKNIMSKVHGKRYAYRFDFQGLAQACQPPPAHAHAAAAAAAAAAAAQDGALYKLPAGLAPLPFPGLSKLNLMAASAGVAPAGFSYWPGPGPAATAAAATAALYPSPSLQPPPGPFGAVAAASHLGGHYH
# In short: as §1
# ETV5 = ETV5 (Homo sapiens, UniProt P41161 1-510); conditions: protein: recombinant; tags: N-terminal GST; dsDNA, one strand shown
# Sequence of ETV5 (P41161 whole entry): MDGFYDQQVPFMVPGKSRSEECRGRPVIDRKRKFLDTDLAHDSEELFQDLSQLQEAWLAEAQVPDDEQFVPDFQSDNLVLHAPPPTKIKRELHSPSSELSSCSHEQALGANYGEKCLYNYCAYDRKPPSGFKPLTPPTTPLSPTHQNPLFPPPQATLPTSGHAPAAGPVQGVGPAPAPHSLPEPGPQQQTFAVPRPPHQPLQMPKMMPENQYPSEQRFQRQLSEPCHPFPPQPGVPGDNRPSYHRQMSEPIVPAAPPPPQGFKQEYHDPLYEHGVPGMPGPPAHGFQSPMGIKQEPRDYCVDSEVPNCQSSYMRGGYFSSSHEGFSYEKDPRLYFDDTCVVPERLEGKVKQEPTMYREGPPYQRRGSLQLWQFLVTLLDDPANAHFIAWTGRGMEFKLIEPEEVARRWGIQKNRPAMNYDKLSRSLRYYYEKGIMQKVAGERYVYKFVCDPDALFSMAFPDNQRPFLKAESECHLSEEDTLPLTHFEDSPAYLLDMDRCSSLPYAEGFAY
# In short: as §1
# HSF1 = HSF1 (Homo sapiens, UniProt Q00613 1-529); conditions: protein: recombinant; tags: N-terminal GST; chain copies: 3; dsDNA, one strand shown
# Sequence of HSF1 (Q00613 whole entry): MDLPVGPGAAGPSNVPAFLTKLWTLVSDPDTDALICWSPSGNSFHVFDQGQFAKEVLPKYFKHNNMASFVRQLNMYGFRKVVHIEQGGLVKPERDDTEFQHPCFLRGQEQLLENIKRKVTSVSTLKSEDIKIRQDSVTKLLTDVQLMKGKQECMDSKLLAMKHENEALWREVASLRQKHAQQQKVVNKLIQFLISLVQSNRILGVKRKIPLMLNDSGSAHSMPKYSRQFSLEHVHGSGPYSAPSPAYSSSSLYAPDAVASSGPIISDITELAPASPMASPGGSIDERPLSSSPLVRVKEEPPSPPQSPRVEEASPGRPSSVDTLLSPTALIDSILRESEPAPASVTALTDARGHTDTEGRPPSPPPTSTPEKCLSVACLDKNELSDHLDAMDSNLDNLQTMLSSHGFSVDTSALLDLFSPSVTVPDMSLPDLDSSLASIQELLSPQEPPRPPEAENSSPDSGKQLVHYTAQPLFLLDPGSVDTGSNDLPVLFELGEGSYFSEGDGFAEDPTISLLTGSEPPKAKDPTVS
# In short: as §1
# SPIC = biological target: T8, SPIC (Homo sapiens, UniProt Q8N5J4 1-248); conditions: protein: recombinant; tags: N-terminal GST; dsDNA, one strand shown
# T8 sequence: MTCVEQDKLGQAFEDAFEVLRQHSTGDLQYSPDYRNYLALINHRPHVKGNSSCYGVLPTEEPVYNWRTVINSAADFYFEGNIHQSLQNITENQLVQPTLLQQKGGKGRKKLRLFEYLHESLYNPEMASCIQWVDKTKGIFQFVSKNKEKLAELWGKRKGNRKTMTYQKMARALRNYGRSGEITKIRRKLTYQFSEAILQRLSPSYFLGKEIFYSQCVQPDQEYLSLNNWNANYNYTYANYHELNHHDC
# In short: as §1
# ELF4 = ELF4 (Homo sapiens, UniProt Q99607 1-663); conditions: protein: recombinant; tags: N-terminal GST; dsDNA, one strand shown
# Sequence of ELF4 (Q99607 whole entry): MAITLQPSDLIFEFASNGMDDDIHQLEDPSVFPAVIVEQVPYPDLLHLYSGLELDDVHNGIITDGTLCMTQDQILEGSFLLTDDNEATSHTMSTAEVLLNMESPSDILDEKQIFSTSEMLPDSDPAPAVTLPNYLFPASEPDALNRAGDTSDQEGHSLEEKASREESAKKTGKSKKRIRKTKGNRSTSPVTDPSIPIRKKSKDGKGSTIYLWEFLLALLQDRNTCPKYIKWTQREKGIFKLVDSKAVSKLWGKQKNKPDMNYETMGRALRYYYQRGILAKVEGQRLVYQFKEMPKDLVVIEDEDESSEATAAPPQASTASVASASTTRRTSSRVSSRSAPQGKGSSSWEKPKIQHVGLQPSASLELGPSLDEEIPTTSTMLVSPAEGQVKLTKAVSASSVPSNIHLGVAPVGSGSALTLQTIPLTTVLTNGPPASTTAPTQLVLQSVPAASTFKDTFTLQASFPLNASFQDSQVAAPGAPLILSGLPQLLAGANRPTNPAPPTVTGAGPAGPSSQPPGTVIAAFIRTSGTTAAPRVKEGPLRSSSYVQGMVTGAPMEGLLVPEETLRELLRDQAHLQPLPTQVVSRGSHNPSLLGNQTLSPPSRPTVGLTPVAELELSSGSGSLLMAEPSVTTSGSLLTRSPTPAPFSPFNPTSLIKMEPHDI
# In short: as §1
# ELK4 = biological target: T9, ELK4 (Homo sapiens, UniProt P28324-2 1-405); conditions: protein: recombinant; tags: N-terminal GST; dsDNA, one strand shown
# T9 sequence: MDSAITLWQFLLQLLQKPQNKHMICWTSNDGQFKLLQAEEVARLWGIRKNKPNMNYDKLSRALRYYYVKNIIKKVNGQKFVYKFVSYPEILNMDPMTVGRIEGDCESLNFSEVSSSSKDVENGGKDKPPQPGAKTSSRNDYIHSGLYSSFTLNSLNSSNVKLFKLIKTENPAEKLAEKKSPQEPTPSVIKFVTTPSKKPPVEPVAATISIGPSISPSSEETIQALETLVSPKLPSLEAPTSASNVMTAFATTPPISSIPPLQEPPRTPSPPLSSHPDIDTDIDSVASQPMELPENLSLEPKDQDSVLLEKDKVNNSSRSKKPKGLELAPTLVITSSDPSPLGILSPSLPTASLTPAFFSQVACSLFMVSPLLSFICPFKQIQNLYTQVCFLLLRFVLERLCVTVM
# In short: as §1
# ETV2 = biological target: T10, ETV2 (Homo sapiens, UniProt O00321 1-342); conditions: protein: recombinant; tags: N-terminal GST; dsDNA, one strand shown
# T10 sequence: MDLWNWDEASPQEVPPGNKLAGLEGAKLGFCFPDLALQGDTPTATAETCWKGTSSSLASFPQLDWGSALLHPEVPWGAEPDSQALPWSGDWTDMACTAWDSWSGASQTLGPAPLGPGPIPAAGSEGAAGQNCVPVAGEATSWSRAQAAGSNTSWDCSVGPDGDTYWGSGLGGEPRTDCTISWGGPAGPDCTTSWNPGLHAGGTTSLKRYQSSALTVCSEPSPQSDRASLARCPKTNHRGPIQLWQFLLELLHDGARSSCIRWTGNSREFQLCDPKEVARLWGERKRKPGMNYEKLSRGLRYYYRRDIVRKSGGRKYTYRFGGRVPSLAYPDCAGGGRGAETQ
# In short: as §1
# CRX = CRX (Homo sapiens, UniProt O43186 1-299); conditions: protein: recombinant; tags: N-terminal GST; dsDNA, one strand shown
# Sequence of CRX (O43186 whole entry): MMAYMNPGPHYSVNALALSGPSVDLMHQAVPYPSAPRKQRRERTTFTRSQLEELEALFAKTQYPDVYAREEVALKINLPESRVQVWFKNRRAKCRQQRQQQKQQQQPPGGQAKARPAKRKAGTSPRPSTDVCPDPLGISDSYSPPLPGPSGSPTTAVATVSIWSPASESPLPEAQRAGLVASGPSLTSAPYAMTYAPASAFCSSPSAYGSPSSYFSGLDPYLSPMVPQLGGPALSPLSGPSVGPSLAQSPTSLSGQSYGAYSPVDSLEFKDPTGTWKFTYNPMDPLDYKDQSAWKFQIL
# In short: as §1
# ETV1 = ETV1 (Homo sapiens, UniProt P50549 1-477); conditions: protein: recombinant; tags: N-terminal GST; dsDNA, one strand shown
# Sequence of ETV1 (P50549 whole entry): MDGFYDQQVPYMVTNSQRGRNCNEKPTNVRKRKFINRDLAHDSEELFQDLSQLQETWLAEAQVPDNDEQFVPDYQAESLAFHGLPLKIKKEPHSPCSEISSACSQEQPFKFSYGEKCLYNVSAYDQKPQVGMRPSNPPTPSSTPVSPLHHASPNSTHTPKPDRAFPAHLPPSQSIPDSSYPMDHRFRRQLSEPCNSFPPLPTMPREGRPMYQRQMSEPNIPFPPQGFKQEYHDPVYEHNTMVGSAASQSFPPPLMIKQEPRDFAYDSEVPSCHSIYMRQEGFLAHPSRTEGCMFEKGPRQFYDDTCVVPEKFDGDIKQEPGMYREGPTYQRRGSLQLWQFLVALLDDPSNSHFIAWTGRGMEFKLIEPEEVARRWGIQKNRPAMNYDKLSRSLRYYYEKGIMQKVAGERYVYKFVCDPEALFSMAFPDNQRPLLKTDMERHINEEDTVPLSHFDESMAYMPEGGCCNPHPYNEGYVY
# In short: as §1
sequence,measurement,setting,value
GCCTAT,binding signal,FLI1,"1.18 fold enrichment (6-mer frequency, TF over GST control)"
same,binding signal,ELK1,"1.3 fold enrichment (6-mer frequency, TF over GST control)"
same,binding signal,GABPA,"1.21 fold enrichment (6-mer frequency, TF over GST control)"
same,binding signal,ERG,"1.23 fold enrichment (6-mer frequency, TF over GST control)"
same,binding signal,ELF1,"1.39 fold enrichment (6-mer frequency, TF over GST control)"
same,binding signal,EHF,"1.17 fold enrichment (6-mer frequency, TF over GST control)"
same,binding signal,SPI1,"1.13 fold enrichment (6-mer frequency, TF over GST control)"
same,binding signal,SPIB,"1.21 fold enrichment (6-mer frequency, TF over GST control)"
same,binding signal,ELK3,"1.27 fold enrichment (6-mer frequency, TF over GST control)"
same,binding signal,FEV,"1.16 fold enrichment (6-mer frequency, TF over GST control)"
same,binding signal,ETV5,"1.3 fold enrichment (6-mer frequency, TF over GST control)"
same,binding signal,HSF1,"1.07 fold enrichment (6-mer frequency, TF over GST control)"
same,binding signal,SPIC,"1.12 fold enrichment (6-mer frequency, TF over GST control)"
same,binding signal,ELF4,"1.18 fold enrichment (6-mer frequency, TF over GST control)"
same,binding signal,ELK4,"1.31 fold enrichment (6-mer frequency, TF over GST control)"
same,binding signal,ETV2,"1.2 fold enrichment (6-mer frequency, TF over GST control)"
same,binding signal,CRX,"1.3 fold enrichment (6-mer frequency, TF over GST control)"
same,binding signal,ETV1,"1.09 fold enrichment (6-mer frequency, TF over GST control)"
